# Data as given in PubChem BioAssay AID1347074 (Center for Chemical Genomics, University of Michigan, 2019).
# The whole screen tested about 47,000 compounds, of which about 2,800 (6%) were called active. No stated cut-off is given here; in the data, active means z-score above about 3 (passing the limit was not always enough); inactive means the rest. The full list was thinned out, with actives kept by preference.
# Molecular target: Endoribonuclease Dicer (Homo sapiens) (UniProt Q9UPY3)
# Assay: Dicer cleavage of pre-miR-21 blockers – biochemical, cat-ELCCA, chemiluminescence, primary screen (AID 1347074);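 further: plate controls were vehicle for no effect and no enzyme for full effect; higher signal means more uncleaved substrate so more Dicer inhibition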
# Conditions: cat-ELCCA pre-miR-21 Dicer processing, at 25 µM, hits give high values
# Chain of Endoribonuclease Dicer (Homo sapiens) (Q9UPY3 whole entry, looked up): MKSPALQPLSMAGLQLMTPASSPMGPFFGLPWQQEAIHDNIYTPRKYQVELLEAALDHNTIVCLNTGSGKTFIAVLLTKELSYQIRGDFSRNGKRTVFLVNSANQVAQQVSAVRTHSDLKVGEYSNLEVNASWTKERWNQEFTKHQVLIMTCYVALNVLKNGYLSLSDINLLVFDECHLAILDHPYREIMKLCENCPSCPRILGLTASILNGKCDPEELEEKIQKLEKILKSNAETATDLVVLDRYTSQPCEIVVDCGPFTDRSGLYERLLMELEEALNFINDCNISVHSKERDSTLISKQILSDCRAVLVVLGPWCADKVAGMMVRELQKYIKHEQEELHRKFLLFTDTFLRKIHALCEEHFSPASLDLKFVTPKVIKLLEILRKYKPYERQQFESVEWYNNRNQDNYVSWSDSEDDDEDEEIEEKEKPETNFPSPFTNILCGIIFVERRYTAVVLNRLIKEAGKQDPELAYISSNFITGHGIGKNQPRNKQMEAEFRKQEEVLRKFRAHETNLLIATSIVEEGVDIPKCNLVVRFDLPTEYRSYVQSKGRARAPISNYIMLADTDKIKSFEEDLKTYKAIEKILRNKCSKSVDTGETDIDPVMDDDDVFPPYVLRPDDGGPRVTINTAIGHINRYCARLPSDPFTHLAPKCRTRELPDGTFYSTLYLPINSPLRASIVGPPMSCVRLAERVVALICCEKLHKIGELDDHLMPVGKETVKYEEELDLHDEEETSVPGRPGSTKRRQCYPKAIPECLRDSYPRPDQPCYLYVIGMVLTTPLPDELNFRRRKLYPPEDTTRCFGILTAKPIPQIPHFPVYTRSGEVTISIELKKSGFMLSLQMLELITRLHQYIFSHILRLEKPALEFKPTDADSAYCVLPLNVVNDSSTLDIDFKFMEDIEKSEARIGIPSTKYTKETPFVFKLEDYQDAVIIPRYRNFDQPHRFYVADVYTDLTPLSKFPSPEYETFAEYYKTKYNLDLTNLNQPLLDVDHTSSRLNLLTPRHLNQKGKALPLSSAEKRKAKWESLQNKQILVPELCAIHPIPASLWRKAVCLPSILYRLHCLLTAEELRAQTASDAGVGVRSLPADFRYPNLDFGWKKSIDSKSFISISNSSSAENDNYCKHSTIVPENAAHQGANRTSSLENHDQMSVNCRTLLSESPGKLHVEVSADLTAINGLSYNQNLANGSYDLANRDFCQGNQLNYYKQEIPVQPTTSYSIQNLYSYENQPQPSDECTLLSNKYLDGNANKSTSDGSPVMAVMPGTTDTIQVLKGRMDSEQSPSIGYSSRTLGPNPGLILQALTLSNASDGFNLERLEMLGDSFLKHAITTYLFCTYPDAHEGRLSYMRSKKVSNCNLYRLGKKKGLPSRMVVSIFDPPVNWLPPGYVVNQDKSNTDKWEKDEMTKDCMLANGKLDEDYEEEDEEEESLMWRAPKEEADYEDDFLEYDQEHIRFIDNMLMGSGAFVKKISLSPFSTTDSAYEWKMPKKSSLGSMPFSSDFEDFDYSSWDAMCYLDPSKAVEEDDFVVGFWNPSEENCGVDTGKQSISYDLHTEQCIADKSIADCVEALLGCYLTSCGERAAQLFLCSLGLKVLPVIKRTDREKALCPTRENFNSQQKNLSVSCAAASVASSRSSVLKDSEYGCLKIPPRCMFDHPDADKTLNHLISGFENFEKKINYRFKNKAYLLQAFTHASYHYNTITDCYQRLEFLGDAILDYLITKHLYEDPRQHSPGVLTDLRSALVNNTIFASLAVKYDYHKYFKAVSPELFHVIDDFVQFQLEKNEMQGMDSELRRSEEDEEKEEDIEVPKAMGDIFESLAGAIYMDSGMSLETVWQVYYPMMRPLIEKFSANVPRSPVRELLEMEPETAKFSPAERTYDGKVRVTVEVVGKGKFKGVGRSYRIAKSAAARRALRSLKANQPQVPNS
row,Structure (SMILES),z-score
1,COC(=O)c1c(C)oc2ccc(NS(=O)(=O)c3cccc4cccnc34)cc12,3.25 (active)
2,Cn1c2c(c(=O)n(C)c1=O)C(C(=O)Nc1ccc(Cl)cc1)CC(=O)N2 (centres undefined),1.36 (inactive)
3,CSc1n[nH]c(N)c1-c1ccccn1,6.44 (active)
4,Cc1ccc(/C(O)=C2\C(=O)C(=O)N(CCCN3CCOCC3)C2c2ccc(C)cc2)cc1 (centres undefined),0.47 (inactive)
5,C=CCc1ccc(OCc2ccc(C(=O)OC)cc2)c(OC)c1,0.92 (inactive)
6,c1coc(CNc2ncnc3ccccc23)c1,-1.16 (inactive)
7,O=C(O)CCC(=O)c1ccc2ccccc2c1,0.56 (inactive)
8,COC(=O)C1=C(C)NC2=C(C(=O)CC(c3ccccc3)C2)C1c1ccc(C)cc1 (centres undefined),0.18 (inactive)
9,C=CCOc1ccc(C2c3c(oc4ccccc4c3=O)C(=O)N2c2ccc(C)cn2)cc1 (centres undefined),0.29 (inactive)
10,NC(=O)c1c(NC(=O)CSc2nc3ccccc3o2)sc2c1CCC2,0.14 (inactive)
11,N#Cc1cccc(CSc2ncnc(N)n2)c1,3.87 (active)
12,CC(C)OC(=O)Cn1nc(C(F)(F)F)c2c1CCCC2,0.31 (inactive)
13,COc1cc(C2C3=C(CC(C)(C)CC3=O)NC3=C2C(=O)CC(C)(C)C3)ccc1O,1.78 (inactive)
14,Cc1ccc(-c2cn3cc(C)ccc3n2)cc1,-0.35 (inactive)
15,COc1ccccc1-c1coc2cc(OC(=O)c3ccccc3Cl)ccc2c1=O,0.93 (inactive)
16,O=C1CC(N2CCN(C(c3ccccc3)c3ccccc3)CC2)C(=O)N1c1cccc(Cl)c1 (centres undefined),-0.21 (inactive)
17,Cn1nccc1NC(=O)CC(CC(=O)O)c1ccccc1 (centres undefined),-0.73 (inactive)
18,COc1ccc(-c2cc(C)nc3nc(N)nn23)cc1,-1.68 (inactive)
19,OC(CN1CCN(C(c2ccccc2)c2ccccc2)CC1)Oc1cccc(C(F)(F)F)c1 (centres undefined),2.86 (inactive)
20,Cc1cc(C)c2oc(-c3ccc(C)c(NC(=O)C(C)C)c3)nc2c1,0.37 (inactive)
21,CS(=O)(=O)n1nc(-c2ccccc2)nc1NCc1ccco1,4.95 (active)
22,COC(=O)COc1c(C)cc(-c2nn(C)c(=O)c3ccccc23)cc1C,-1.18 (inactive)

row,Structure (SMILES),z-score
1,CCOC(=O)Cc1nnc2c(Nc3cccc(Br)c3)nc3nonc3n12,3.07 (active)
2,Nc1cc(-c2ccccc2)nn1-c1ccccc1,-0.41 (inactive)
3,COc1ccccc1C(=O)CC1(O)C(=O)Nc2ccc(Cl)cc21 (centres undefined),6.27 (inactive)
4,COc1cc(/C=C2/N=C(c3ccccc3)N(C)C2=O)cc(OC)c1OC,2.54 (inactive)
5,CCCCNC(=O)Nc1onc(-c2c(Cl)cccc2Cl)c1C(=O)OC,0.02 (inactive)
6,Brc1ccccc1C1Nc2cccc3cccc(c23)N1,5.91 (active)
7,C#CC1(NS(=O)(=O)c2ccc(Sc3ccccc3)c([N+](=O)[O-])c2)CCCCC1,-0.19 (inactive)
8,O=C(O)CSCC(=O)Nc1ccccc1Sc1ncnc2cc(-c3ccccc3)sc12,-0.26 (inactive)
9,CCc1ccc(C2C(C(=O)OC)=C(C)NC3=C2C(=O)CC(C)(C)C3)cc1 (centres undefined),0.1 (inactive)
10,O=C(Nc1ccc(F)cc1F)N1CCN(c2ccccn2)CC1,2.53 (inactive)
11,O=C1/C(=C/c2ccc(Cl)cc2)CCC/C1=C\c1ccc(Cl)cc1,-1.13 (inactive)
12,C/C(=N\OC(=O)c1ccc(Cl)cc1)c1nnn(-c2cc(C(F)(F)F)cc(C(F)(F)F)c2)c1C,0.47 (inactive)
13,CCOC(=O)c1c(NC(=O)C2CCCN2S(=O)(=O)c2ccccc2)sc(C)c1C (centres undefined),42.8 (inactive)
14,O=C(NCc1ccccn1)C(=O)Nc1cccc(Br)c1,1.05 (inactive)
15,CC(C)c1ccc(C2N3CC4(C)CN2CC(C)(C3)C4)cc1 (centres undefined),4.83 (active)
16,CCc1ccc(C(=O)/C=C/Sc2nc3ccccc3o2)cc1,1.33 (inactive)
17,Cc1ccc(S(=O)(=O)Nc2cc(C)cc(C)c2)cc1,2.36 (inactive)
18,Nc1cccc(CCc2nc3ccccc3[nH]2)c1,1.56 (inactive)
19,Cc1cc(C)c(C#N)c(Sc2ccc(Cl)cc2)n1,-0.54 (inactive)
20,C=CCOc1ccc(C2c3c(oc4ccccc4c3=O)C(=O)N2c2nncs2)cc1 (centres undefined),-1.03 (inactive)
21,CCN(CC)c1ccc(C2Nc3ccccc3-c3cc(C)nn32)c(O)c1 (centres undefined),0.47 (inactive)
22,c1cc(CNCc2ccc3c(c2)OCO3)ccn1,3.21 (active)

row,Structure (SMILES),z-score
1,S=C(N/N=C/c1ccc(Cl)cc1)Nc1cc(Cl)ccc1Cl,-0.45 (inactive)
2,CC(C)c1cc(C(C)C)c(S(=O)(=O)NCc2cccnc2)c(C(C)C)c1,-0.34 (inactive)
3,CCCOc1ccc(N2C(=O)CC(N3CCC(C)CC3)C2=O)cc1 (centres undefined),1.2 (inactive)
4,CCN1C(=O)C2(/C(=C(/O)c3ccc(OC)c(C)c3)C(=O)C(=O)N2CCCOC)c2ccccc21 (centres undefined),1.63 (inactive)
5,Cc1[nH]nc(NCc2ccccc2)c1[N+](=O)[O-],-1.14 (inactive)
6,COc1ccc(O)c(C2=NN3C(C2)c2cc(Cl)ccc2OC3c2cccnc2)c1 (centres undefined),-1.34 (inactive)
7,C1=C(c2cccs2)CC(c2cccs2)=NN=C1c1cccs1,3.06 (active)
8,CC(C)OC(=O)C1C(=O)CC(C)(O)C(C(=O)OC(C)C)C1c1ccc(Br)cc1 (centres undefined),-1.31 (inactive)
9,O=C(NCCc1c[nH]c2ccccc12)C(=O)NCC1CCCO1 (centres undefined),-1.03 (inactive)
10,O=C1Nc2ccc(Br)cc2C1O (centres undefined),-6.13 (inactive)
11,O=C1Nc2ccc(S(=O)(=O)Nc3ccc4oc(=O)sc4c3)c3cccc1c23,1.49 (inactive)
12,CS(=O)(=O)N(CC(=O)O)c1cccc2ccccc12,-1.7 (inactive)
13,O=S(=O)(c1ccc(Cl)cc1)N1CCN(c2cc(C(F)(F)F)nc3ccccc23)CC1,-1.11 (inactive)
14,CCOC(=O)c1cc(-c2ccccc2)sc1NC(=S)N1CCN(c2ccccc2)CC1,1.09 (inactive)
15,Fc1ccc(-n2nnnc2-c2cnc3ccc(Cl)cc3c2-c2ccccc2)cc1,0.2 (inactive)
16,CN(C)c1ccc(C2/C(=C(/O)c3ccccc3)C(=O)C(=O)N2CCO)cc1 (centres undefined),-1.23 (inactive)
17,COc1ccc(Nc2ncnc3sc(-c4ccccc4)cc23)c(OC)c1,8.39 (active)
18,Cc1cc(-c2cccs2)c2c(N)c(C(=O)c3ccccc3)sc2n1,0.82 (inactive)
19,Nc1ccc(/C=C/c2nc3ccccc3[nH]2)cc1,4.8 (active)
20,CC(C)(C)OC(=O)NCC(=O)OCc1ccc(CC(=O)O)cc1,3.04 (active)
